This passage reports binding signal results from publication PMC7862700, “An all-to-all approach to the identification of sequence-specific readers for epigenetic DNA modifications on cytosine”.

Holding throughout (test): DAPPL (digital affinity profiling via proximity ligation, sequencing); 10 mM Tris-HCl pH 7.5, 50 mM NaCl, 1 mM DTT, 4% glycerol, room temperature, 30 min; GST-TFs on glutathione beads, 16-mer random dsDNA library, 0.1% formaldehyde crosslink after washing; high values mean tight binding
The target in assay [1] is T1, FEV (Homo sapiens, UniProt Q99581 1-238).
T1 sequence: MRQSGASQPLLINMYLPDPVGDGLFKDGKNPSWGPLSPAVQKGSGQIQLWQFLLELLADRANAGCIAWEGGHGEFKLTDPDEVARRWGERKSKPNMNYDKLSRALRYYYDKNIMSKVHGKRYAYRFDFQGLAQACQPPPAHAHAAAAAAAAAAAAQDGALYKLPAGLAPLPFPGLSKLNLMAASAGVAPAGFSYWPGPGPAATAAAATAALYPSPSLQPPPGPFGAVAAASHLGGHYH
The settings on record: protein: recombinant; tags: N-terminal GST; dsDNA, one strand shown. The procedure, abridged: (§1)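 In yeast, human transcription factors were expressed with a GST fusion, then pulled down on glutathione beads and given DNA barcodes. Pooled with a tag-only sample, they were exposed to 200 nmole of a 16-mer random double-stranded DNA library (Tris/NaCl/DTT/glycerol buffer, room temperature, 30 min), washed, crosslinked with 0.1% formaldehyde, proximity-ligated using BsaI/T4 ligase for 1 h at 37 °C, PCR-amplified and read on an Illumina NextSeq500. Each hexamer's frequency of reads for a factor, divided by the matching frequency for the tag-only sample, gives the binding signal.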

Assay [2] deals with ETV5 (Homo sapiens, UniProt P41161 1-510). The settings on record: protein: recombinant; tags: N-terminal GST; dsDNA, one strand shown. In outline:
as §1

For assay [3], the target named is HSF1 (Homo sapiens, UniProt Q00613 1-529). The settings on record: protein: recombinant; tags: N-terminal GST; chain copies: 3; dsDNA, one strand shown. The procedure, abridged: as §1
Assay [4] addresses T2, SPIC (Homo sapiens, UniProt Q8N5J4 1-248).
T2 sequence: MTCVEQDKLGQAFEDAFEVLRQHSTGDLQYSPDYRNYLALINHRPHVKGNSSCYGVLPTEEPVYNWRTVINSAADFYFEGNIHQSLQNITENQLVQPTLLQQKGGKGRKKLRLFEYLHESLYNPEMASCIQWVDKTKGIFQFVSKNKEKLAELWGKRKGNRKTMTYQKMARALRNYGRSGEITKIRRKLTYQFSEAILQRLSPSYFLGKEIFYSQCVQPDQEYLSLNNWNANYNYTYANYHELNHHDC
The settings on record: protein: recombinant; tags: N-terminal GST; dsDNA, one strand shown. In outline: as §1

Assay [5] addresses ELF4 (Homo sapiens, UniProt Q99607 1-663). The settings on record: protein: recombinant; tags: N-terminal GST; dsDNA, one strand shown. In outline: as §1
Assay [6] addresses T3, ELK4 (Homo sapiens, UniProt P28324-2 1-405).
T3 sequence: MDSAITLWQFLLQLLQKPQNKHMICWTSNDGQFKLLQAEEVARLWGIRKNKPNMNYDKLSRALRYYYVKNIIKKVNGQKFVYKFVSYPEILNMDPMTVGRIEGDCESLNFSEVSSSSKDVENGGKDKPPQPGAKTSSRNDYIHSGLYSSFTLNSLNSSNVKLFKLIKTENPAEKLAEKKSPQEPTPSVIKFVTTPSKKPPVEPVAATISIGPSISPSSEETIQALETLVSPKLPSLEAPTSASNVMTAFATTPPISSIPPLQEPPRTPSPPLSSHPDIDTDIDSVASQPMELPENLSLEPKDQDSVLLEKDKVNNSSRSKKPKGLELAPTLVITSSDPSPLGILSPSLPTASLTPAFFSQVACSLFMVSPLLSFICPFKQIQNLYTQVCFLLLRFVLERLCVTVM
To be noted: protein: recombinant; tags: N-terminal GST; dsDNA, one strand shown. In outline: as §1

The target of assay [7] is T4, ETV2 (Homo sapiens, UniProt O00321 1-342).
T4 sequence: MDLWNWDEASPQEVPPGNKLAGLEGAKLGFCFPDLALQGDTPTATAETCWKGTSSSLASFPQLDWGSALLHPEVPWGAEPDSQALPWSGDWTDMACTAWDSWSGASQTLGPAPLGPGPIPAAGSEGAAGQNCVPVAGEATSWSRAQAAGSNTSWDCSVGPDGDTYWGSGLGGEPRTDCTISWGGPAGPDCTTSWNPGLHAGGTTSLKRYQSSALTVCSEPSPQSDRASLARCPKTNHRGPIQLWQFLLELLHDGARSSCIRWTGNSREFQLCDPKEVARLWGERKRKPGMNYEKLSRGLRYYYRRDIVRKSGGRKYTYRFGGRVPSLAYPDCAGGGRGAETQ
To be noted: protein: recombinant; tags: N-terminal GST; dsDNA, one strand shown. The procedure, abridged: as §1

The target of assay [8] is T5, ELF3 (Homo sapiens, UniProt P78545 1-371).
T5 sequence: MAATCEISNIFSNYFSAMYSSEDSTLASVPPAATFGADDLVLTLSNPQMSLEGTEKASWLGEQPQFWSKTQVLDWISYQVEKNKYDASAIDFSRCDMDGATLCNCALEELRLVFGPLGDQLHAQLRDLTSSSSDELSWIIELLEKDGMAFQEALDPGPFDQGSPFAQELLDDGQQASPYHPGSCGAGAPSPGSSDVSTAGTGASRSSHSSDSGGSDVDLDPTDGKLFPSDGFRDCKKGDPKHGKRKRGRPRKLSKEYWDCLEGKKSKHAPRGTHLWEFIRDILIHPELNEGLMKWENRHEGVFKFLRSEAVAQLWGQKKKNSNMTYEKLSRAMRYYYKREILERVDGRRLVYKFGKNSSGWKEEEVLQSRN
To be noted: protein: recombinant; tags: N-terminal GST; dsDNA, one strand shown. The procedure, abridged: as §1

In assay [9] the target is CRX (Homo sapiens, UniProt O43186 1-299). To be noted: protein: recombinant; tags: N-terminal GST; dsDNA, one strand shown. In outline:
as §1

Assay [10] addresses ETV1 (Homo sapiens, UniProt P50549 1-477). The settings on record: protein: recombinant; tags: N-terminal GST; dsDNA, one strand shown. The procedure, abridged: as §1
For assay [11], the target named is T6, ERF (Homo sapiens, UniProt P50548 1-548).
T6 sequence: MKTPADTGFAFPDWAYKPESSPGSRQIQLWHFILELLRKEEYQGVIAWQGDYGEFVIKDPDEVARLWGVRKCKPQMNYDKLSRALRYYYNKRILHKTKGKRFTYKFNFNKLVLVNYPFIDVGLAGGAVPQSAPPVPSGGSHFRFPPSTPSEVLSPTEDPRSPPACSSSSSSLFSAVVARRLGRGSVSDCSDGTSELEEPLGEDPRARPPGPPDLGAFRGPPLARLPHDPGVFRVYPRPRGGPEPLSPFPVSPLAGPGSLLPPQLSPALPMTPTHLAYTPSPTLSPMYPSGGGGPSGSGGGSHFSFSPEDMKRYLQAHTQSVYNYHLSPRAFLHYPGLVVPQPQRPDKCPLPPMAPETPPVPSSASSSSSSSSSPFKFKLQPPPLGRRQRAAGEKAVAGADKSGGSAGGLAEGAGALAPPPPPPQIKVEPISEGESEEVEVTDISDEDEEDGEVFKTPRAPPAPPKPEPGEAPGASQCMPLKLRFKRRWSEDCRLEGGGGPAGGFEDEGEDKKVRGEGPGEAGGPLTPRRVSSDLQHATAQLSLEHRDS
To be noted: protein: recombinant; tags: N-terminal GST; dsDNA, one strand shown. In outline:
as §1

In assay [12] the target is T7, ETV3L (Homo sapiens, UniProt Q6ZN32 1-361).
T7 sequence: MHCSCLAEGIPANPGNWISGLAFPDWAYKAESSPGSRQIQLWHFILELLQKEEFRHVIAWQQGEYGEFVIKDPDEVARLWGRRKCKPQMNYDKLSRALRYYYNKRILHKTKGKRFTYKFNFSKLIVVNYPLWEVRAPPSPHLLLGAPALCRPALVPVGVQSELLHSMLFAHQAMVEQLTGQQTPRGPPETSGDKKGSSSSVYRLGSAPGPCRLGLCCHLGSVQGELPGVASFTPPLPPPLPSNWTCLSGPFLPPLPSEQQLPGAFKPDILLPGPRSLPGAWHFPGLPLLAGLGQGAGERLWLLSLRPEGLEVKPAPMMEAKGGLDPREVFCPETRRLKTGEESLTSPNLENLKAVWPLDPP
The settings on record: protein: recombinant; tags: N-terminal GST; dsDNA, one strand shown. The procedure, abridged:
as §1

Assay [13] has as its target T8, ETS2 (Homo sapiens, UniProt P15036 1-469).
T8 sequence: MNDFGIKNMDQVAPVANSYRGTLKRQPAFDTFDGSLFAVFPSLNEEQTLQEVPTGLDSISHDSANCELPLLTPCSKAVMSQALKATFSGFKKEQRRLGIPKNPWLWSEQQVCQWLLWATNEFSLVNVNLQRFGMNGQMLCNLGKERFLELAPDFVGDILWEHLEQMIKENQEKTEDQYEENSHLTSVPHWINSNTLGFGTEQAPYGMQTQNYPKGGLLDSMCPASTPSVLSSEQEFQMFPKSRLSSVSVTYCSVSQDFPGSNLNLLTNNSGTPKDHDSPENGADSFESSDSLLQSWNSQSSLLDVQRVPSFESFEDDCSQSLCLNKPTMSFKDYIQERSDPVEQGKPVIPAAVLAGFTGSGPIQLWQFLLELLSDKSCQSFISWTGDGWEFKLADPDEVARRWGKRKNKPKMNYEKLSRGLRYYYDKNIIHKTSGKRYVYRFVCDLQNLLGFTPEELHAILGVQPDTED
The settings on record: protein: recombinant; tags: N-terminal GST; dsDNA, one strand shown. In outline: as §1

The target in assay [14] is T9, SPDEF (Homo sapiens, UniProt O95238 1-335).
T9 sequence: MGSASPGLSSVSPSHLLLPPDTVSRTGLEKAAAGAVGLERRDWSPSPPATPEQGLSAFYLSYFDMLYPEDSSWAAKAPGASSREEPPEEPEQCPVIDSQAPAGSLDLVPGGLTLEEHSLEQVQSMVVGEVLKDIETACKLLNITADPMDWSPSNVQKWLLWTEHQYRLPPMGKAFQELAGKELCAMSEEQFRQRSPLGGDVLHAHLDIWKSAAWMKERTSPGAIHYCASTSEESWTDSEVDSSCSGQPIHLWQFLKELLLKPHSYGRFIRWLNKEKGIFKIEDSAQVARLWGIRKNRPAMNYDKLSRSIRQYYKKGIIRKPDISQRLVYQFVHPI
To be noted: protein: recombinant; tags: N-terminal GST; dsDNA, one strand shown. In outline:
as §1

For assay [15], the target named is T10, ETV7 (Homo sapiens, UniProt Q9Y603 1-341).
T10 sequence: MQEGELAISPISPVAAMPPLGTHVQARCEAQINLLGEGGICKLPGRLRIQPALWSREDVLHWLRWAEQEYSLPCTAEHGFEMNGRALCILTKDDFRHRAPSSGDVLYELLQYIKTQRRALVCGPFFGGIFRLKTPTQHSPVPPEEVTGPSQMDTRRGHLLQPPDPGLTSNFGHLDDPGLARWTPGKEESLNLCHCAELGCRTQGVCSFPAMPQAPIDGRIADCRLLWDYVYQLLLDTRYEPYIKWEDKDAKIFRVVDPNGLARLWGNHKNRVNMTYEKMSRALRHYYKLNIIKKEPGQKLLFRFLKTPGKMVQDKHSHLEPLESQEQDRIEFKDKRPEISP
The settings on record: protein: recombinant; tags: N-terminal GST; dsDNA, one strand shown. The procedure, abridged:
as §1

Assay [16] addresses T11, ELF5 (Homo sapiens, UniProt Q9UKW6-2 1-255).
T11 sequence: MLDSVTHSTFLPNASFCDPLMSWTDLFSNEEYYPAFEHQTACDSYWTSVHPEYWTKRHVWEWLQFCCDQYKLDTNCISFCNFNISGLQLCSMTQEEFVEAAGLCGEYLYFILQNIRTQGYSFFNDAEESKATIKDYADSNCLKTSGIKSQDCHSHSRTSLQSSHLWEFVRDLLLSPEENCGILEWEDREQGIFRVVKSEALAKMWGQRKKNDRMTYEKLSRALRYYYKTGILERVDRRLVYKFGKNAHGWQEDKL
The settings on record: protein: recombinant; tags: N-terminal GST; dsDNA, one strand shown. The procedure, abridged:
as §1

The target of assay [17] is T12, ETV3 (Homo sapiens, UniProt P41162-2 1-143).
T12 sequence: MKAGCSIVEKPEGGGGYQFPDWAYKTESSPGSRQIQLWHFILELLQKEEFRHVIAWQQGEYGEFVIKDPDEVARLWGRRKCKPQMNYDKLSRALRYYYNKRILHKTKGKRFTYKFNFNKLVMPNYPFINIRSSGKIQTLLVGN
The settings on record: protein: recombinant; tags: N-terminal GST; dsDNA, one strand shown. In outline:
as §1

Assay [18] concerns the target ETV6 (Homo sapiens, UniProt P41212 1-452). The settings on record: protein: recombinant; tags: N-terminal GST; dsDNA, one strand shown. In outline: as §1

ETV6, sequence (P41212 whole entry): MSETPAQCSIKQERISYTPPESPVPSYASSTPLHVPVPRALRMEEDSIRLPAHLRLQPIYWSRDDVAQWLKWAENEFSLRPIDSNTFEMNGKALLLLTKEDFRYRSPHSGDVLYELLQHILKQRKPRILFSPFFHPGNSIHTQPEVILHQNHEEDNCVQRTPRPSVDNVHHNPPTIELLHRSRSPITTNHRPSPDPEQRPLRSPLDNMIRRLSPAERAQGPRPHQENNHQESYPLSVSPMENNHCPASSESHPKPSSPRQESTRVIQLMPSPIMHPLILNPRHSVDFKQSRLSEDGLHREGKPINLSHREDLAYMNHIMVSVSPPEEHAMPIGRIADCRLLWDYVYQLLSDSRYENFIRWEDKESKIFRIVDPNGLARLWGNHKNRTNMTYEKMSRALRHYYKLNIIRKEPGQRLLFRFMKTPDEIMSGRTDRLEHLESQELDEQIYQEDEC
ELF4, sequence (Q99607 whole entry): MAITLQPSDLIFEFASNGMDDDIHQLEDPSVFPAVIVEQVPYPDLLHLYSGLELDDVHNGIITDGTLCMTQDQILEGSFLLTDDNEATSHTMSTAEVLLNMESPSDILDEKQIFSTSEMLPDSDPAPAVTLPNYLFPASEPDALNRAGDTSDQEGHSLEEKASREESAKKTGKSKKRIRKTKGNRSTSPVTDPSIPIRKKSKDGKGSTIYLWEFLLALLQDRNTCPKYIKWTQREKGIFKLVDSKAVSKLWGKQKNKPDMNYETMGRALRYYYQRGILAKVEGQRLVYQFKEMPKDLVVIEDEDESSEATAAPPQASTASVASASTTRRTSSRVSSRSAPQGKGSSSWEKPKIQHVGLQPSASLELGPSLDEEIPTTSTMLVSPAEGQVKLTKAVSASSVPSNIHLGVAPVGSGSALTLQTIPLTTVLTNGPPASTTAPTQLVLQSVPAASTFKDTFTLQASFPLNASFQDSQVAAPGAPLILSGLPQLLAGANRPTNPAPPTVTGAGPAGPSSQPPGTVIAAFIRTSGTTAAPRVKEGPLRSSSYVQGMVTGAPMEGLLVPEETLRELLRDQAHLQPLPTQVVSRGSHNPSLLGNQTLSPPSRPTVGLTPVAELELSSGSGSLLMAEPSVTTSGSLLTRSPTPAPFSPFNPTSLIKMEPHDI
HSF1, sequence (Q00613 whole entry): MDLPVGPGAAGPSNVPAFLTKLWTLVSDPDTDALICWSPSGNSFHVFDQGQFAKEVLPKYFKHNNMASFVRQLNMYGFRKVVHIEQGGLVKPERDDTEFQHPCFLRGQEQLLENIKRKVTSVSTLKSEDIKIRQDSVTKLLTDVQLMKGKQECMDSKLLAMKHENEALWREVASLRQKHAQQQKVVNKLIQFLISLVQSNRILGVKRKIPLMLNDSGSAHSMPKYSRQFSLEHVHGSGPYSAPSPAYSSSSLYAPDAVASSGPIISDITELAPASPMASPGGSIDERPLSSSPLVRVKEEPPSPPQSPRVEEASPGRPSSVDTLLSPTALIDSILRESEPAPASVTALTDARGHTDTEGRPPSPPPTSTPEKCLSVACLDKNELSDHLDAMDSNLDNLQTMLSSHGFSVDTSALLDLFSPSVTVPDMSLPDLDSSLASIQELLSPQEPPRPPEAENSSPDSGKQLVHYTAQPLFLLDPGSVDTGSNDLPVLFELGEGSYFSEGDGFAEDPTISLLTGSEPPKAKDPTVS
ETV5, sequence (P41161 whole entry): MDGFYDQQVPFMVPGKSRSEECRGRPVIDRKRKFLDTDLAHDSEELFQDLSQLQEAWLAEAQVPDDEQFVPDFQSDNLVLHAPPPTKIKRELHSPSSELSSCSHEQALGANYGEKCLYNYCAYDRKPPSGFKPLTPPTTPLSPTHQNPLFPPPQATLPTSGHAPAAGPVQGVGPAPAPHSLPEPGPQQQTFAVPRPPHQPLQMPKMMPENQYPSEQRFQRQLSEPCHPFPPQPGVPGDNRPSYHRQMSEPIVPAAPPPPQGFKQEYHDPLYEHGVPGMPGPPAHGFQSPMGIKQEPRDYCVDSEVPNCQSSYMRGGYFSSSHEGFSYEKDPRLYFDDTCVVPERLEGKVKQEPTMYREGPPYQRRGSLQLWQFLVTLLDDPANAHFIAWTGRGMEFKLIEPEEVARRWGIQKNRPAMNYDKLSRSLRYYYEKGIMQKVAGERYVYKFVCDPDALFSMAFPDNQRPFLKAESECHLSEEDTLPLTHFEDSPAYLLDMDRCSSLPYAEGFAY
ETV1, sequence (P50549 whole entry): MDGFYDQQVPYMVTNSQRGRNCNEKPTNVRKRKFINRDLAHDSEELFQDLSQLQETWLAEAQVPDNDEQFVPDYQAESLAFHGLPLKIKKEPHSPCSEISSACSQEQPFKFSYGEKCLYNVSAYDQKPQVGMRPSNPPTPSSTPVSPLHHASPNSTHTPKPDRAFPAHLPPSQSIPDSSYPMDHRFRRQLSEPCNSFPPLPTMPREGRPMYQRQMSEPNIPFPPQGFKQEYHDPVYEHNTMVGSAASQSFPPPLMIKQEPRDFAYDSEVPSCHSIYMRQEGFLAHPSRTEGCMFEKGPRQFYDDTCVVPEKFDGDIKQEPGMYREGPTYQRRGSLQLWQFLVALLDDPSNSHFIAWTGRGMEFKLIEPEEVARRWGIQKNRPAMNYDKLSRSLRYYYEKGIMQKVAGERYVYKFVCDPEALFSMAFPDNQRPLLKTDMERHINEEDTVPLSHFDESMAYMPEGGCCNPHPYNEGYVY
CRX, sequence (O43186 whole entry): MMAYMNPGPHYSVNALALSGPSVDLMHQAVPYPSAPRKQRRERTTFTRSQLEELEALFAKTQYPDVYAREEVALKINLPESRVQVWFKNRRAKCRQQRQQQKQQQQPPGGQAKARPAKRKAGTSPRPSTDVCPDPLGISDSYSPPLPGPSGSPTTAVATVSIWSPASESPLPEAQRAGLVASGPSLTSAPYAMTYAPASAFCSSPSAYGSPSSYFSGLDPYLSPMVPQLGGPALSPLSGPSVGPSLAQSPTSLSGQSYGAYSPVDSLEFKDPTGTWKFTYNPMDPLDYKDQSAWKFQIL

Take CTTGGT: the binding signal is 1.33 fold enrichment (6-mer frequency, TF over GST control) in assay [1]; 1.46 fold enrichment (6-mer frequency, TF over GST control) in assay [2]; 1.18 fold enrichment (6-mer frequency, TF over GST control) in [3]; 1.61 fold enrichment (6-mer frequency, TF over GST control) in [4]; 1.58 fold enrichment (6-mer frequency, TF over GST control) in assay [5]; 1.53 fold enrichment (6-mer frequency, TF over GST control) in assay [6]. Besides, the binding signal was 1.53 fold enrichment (6-mer frequency, TF over GST control) in [7]; 1.51 fold enrichment (6-mer frequency, TF over GST control) in assay [8]; 1.21 fold enrichment (6-mer frequency, TF over GST control) in assay [9]; 1.53 fold enrichment (6-mer frequency, TF over GST control) in assay [10]; 1.34 fold enrichment (6-mer frequency, TF over GST control) in assay [11]; 1.47 fold enrichment (6-mer frequency, TF over GST control) in [12]. Besides, the binding signal in [13] was 1.45 fold enrichment (6-mer frequency, TF over GST control); in assay [14], 1.51 fold enrichment (6-mer frequency, TF over GST control); in [15], 1.49 fold enrichment (6-mer frequency, TF over GST control); in [16], 1.37 fold enrichment (6-mer frequency, TF over GST control); in assay [17], 1.34 fold enrichment (6-mer frequency, TF over GST control); in [18], 1.44 fold enrichment (6-mer frequency, TF over GST control).
